Tau fibril FP – inhibitors of human tau fibril formation; P10636; K18 P301L tau heparin fibrillization, Alexa594 FP, 6 h; Potency, µM (top dose mostly 57.7 µM), for the others: at the highest dose activity, negative = inhibition, most hits filed as inhibitors; 0.39% of 280,000 active; note: nearly all actives have a fitted effect of over 55% in size
Target sequence (P10636 561-689 P618L limits assumed): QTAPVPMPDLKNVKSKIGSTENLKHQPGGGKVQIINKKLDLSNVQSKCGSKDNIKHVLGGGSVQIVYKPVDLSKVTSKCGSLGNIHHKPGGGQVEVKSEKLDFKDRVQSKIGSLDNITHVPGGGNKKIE
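Heparin (20 uM) drove fibril formation of recombinant tau K18 P301L, 15 uM unlabeled with 0.24 uM Alexa 594 label, for 6 hr at 37 C in 100 mM sodium acetate pH 7. Fluorescence polarization (555/632 nm) read 1 hr after 30 uM ThT.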
ALDH1A1 block – inhibitors of human aldehyde dehydrogenase 1A1. 7.3% of 220,000 active. Purified ALDH1A1, NADH fluorescence, propionaldehyde substrate. Potency, µM (top dose mostly 75.3 µM), for inactives: at the highest dose activity, negative = inhibition, hits mostly inhibitors. P00352; active = well fitted inhibition curve with a large enough effect, not every such curve was filed as active; inconclusive = small, poorly fitted or top-dose-only effect, or another doubt; inactive = no such curve, though single readings can be large or run the other way;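 note: plate controls were no enzyme wells and a reference inhibitor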
NPSR antagonist – antagonists of human neuropeptide S receptor cAMP signaling; Q6W5P4; Potency, µM (doses to about 38.3 µM), for inactives: top-dose activity change, negative = inhibition, most hits filed as inhibitors; CHO-NPSR cells, cAMP TR-FRET, antagonist mode; AID 1461; 1% of 220,000 active; note: nearly all actives have a fitted effect of over 50% in size
Tau fibril ThT – blocks human tau fibril formation measured by thioflavin T | P10636 | recombinant tau K18 P301L, heparin-induced fibrillization, ThT fluorescence | Potency, µM (highest dose often 57.4 µM), inactives show at the highest dose activity, negative = inhibition, usual class: inhibitors | 2.1% of 270,000 active; note: nearly all actives have a fitted effect of over 55% in size
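Heparin-induced (20 uM) aggregation of recombinant human K18 P301L tau, 15 uM unlabeled with 0.24 uM labeled, pH 7 acetate buffer, 6 hr at 37 C with compound. Fibrils quantified by 30 uM ThT fluorescence after 1 hr ambient incubation.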
Tau fluor counter – counter-screen for tau fibril formation inhibitors. Potency, µM (titrated, usually from 57.7 µM), for the others: at the highest dose activity change, negative = decrease. tau K18 P301L Alexa594 fluorescence, heparin fibrillization. 0.93% of 280,000 active. AID 1463; note: nearly all actives have a fitted effect of over 55% in size
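Human tau K18 P301L (15 uM unlabeled, 0.24 uM Alexa 594-labeled) in 100 mM sodium acetate pH 7 with 20 uM heparin, 6 hr at 37 C. ThT 30 uM added, 1 hr ambient; Alexa 594 FP and total fluorescence read at 555/632 nm.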
HPGD inh – blocks human HPGD enzyme activity. purified HPGD, NADH fluorescence kinetic, PGE2 substrate. Potency, µM, without a hit: top-dose activity change, negative = inhibition, hits mostly inhibitors. 4.3% of 150,000 active. AID 894. P15428; active = well fitted inhibition curve with a large enough effect, not every such curve was filed as active; inconclusive = small, poorly fitted or top-dose-only effect, or another doubt; inactive = no such curve, though single readings can be large or run the other way
Target sequence (P15428 whole entry, looked up): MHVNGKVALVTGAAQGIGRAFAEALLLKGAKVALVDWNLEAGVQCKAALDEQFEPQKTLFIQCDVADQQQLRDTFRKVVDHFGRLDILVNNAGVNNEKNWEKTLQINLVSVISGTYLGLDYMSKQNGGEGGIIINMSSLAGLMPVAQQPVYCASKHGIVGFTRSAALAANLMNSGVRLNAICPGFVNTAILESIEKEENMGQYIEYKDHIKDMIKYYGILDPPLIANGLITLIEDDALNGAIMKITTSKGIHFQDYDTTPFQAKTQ
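20 nM HPGD preincubated 15 min at room temperature with compound in 50 mM Tris-HCl pH 8, 0.01% Tween 20. Started with 1 mM NAD+ and 30 uM prostaglandin E2; NADH fluorescence (360/450 nm) read 5 times over 30-s intervals, last minus first.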
An asterisk follows results filed as active; ? = inconclusive; / = no result shown; [ ] = another dose, or the depositor's remark. A selection: hits, their analogues and other compounds. The true share with any hit is near 9.5%. Unless noted, calls come from the whole dose curve; as a rule, active = well fitted curve in the direction sought with a large enough effect; inconclusive = small, poorly fitted or top-dose-only effect, or another doubt; inactive = no such curve, though single readings can be large; an effect the other way counts as inactive or inconclusive. Unless noted, % is set by controls: 0 for no effect and ±100 for the full control effect; potency is the fitted concentration of half-maximal effect.

SMILES	Tau fibril FP	ALDH1A1 block	NPSR antagonist	Tau fibril ThT	Tau fluor counter	HPGD inh
CCCC(=O)Nc1sc2c(c1C#N)CCCC2	0%	?	-7%[46.1 µM]	-1%	-6%	-15%
CCOC(=O)c1c(NC(=O)c2nc(S(C)(=O)=O)ncc2Cl)sc(C(C)=O)c1C	?	/	/	22µM*	?	/
CC1CCn2c(nc3cc(C(=O)NCc4ccc(OC(C)C)cc4)ccc32)C1 (stereo unspecified)	-3%	/	/	-7%	3%	/
CCOC(=O)c1cc(S(=O)(=O)N2CCN(c3ccc(F)cc3)CC2)[nH]n1	-7%	/	/	0%	-8%	/
CCCCOC(=O)Nc1ccc(S(=O)(=O)Nc2nc(C)cc(C)n2)cc1	6%	18%	-5%[46.1 µM]	1%	6%	0%
CSc1nc(-c2ccccc2)nc(N2CCCC2)c1C(C)=O	3%	4%	-18%[46.1 µM]	-11%	-15%	20µM*
Nc1c(C(=O)N/N=C/c2cccnc2)oc2nc(-c3ccco3)cc(-c3ccco3)c12	?	/	12%	16µM*	?	/
COc1ccc(-n2c(=S)[nH]c3cc(C(=O)NCc4ccco4)ccc3c2=O)c(OC)c1	5%	0.32µM*	-24%[46.1 µM]	0%	1%	-30%
COc1ccccc1OCC(=O)NC1CCCCCC1	3%	?	-5%[46.1 µM]	1%	-6%	10µM*
CCn1c(COc2ccc3c(c2)OCO3)nnc1SCC(=O)c1ccccc1	5%	?	?	5%	0%	22µM*
O=C(NC1CCCCCC1)c1cccs1	-8%	?	-9%[46.1 µM]	-13%	-9%	25µM*
COc1cccc(Cn2c(CNS(=O)(=O)c3ccc(F)c(Cl)c3)nc3cccnc32)c1	5%	/	/	-6%	-21%	/
N=C(N)S/C=C\C(=O)O	?	7.9µM*	/	28µM*	-19%	35µM*
CC1(C)C(=O)C2(CCCC2)C(=O)OC1c1ccco1 (stereo unspecified)	-2%	22µM*	2%[46.1 µM]	1%	-6%	-12%
CCn1ccnc1CN(C)C(=O)CCc1nnc(CCCc2ccccc2)o1	-1%	8%	-17%	3%	1%	/
CCCCc1ccc(NS(=O)(=O)c2cccs2)cc1	6%	7%	-12%[46.1 µM]	-9%	-4%	/
COc1ccc(/C(N)=N/O)c(OC)c1	5%	8%	16%	-3%	4%	/
O=c1c2ccccc2nc(-c2ccccc2)n1/N=C/c1ccc([N+](=O)[O-])cc1	4%	6%	6%	-2%	-4%	-11%
COc1ccc(Nc2nn3c(=O)c4cc5c(cc4nc3s2)OCO5)c(OC)c1	-8%	/	/	?	-30%	/
CCOC(=O)N1CCN(C(=S)NC(=O)c2ccc(F)c(F)c2)CC1	-8%	?	41%	3%	-3%	/
Cc1cc(Nc2cccc(Cl)c2)nc2ccc(NC(=O)c3cncc(Br)c3)cc12	-11%	/	/	?	6.3µM*[quencher]	/
Cc1ccc2nc(NC(=O)COC(=O)CSc3nc(C)cc(C)n3)sc2c1	0%	13µM*	-3%[46.1 µM]	9%	6%	?
CCOC(=O)c1sc(-c2ccccn2)nc1C	3%	-2%	6%	-7%	1%	/
CC(C)(C)NNC(=S)Nc1cccc(C(F)(F)F)c1	-2%	/	?	/	-15%	/
COc1ccc(Oc2cc(C(F)(F)F)cnc2C(N)=O)cc1	2%	9%	0%[46.1 µM]	3%	-4%	-3%
SMILES	Tau fibril FP	ALDH1A1 block	NPSR antagonist	Tau fibril ThT	Tau fluor counter	HPGD inh
COc1ccc(Cn2nnnc2C(c2cc3ccc(OC)cc3[nH]c2=O)N2CCC(C)CC2)cc1 (stereo unspecified)	6%	0.89µM*	?	-8%	-15%	-8%
Cc1csc(SCC(=O)Nc2ncc(Cl)c(C)c2Cl)n1	-2%	-10%	-4%[46.1 µM]	9%	-5%	-9%
COc1cc(/C=C2/NC(=O)N(Cc3ccccc3F)C2=O)ccc1O	5%	6.3µM*	-23%	-19%	?	/
Cc1c(Cl)cccc1NC(=S)NC1CC1	4%	?	2%	-6%	-1%	-1%
CCCCCCC(=O)Nc1ccc(C(=O)N2CCCC2)cc1	?	?	-13%[46.1 µM]	-16%	-11%	4µM*
CCCCN(C(=S)NC(=O)c1cc(OC)c(OC)c(OC)c1)c1c(N)n(Cc2ccccc2)c(=O)[nH]c1=O	2%	-13%	7%	-11%	-8%	-8%
COc1ccc(N2CCN(C(=O)CSc3nnc(Cn4nnc5ccccc54)n3C)CC2)cc1	5%	14µM*	-3%[46.1 µM]	?	-12%	-15%
CC1=C(C)/C(=N\OS(=O)(=O)c2ccccc2)C=CC1=O	16µM*	?	5µM*	13µM*	?	-11%
COc1cc2cc(CN(Cc3nnnn3C3CCCC3)C3CCCC3)c(=O)[nH]c2cc1OC	3%	-3%	-29%[46.1 µM]	2%	12%	-14%
CCOc1ccc(S(=O)(=O)NN=C2CCN(C(C)=O)CC2)cc1	-10%	7.9µM*	1%	-13%	-14%	/
CCc1ccc(S(=O)(=O)c2nnn3c2nc(Nc2cc(OC)cc(OC)c2)c2cc(Cl)ccc23)cc1	-5%	/	/	8%	0%	/
Cc1ccsc1C(=O)NNC(=O)C1CCCCC1C(=O)O (stereo unspecified)	-1%	22µM*	6%[46.1 µM]	4%	-3%	-2%
Cc1cnc(C(=O)Nc2ccc(C(=O)N3CCCCC3)cc2)cn1	-6%	-3%	0%[46.1 µM]	-11%	-8%	0.28µM*
C/C=C/c1ccc(OCCn2cncn2)c(OC)c1	-4%	25µM*	0%[46.1 µM]	-11%	1%	-5%
CCCC(Oc1ccc(Br)cc1)c1nc2c3cc(OC)c(OC)cc3nc(=S)n2[nH]1 (stereo unspecified)	?	5%	-45%	-6%	16µM*[quencher]	/
CC(C)NC(=O)CSCc1ccccc1Cl	-2%	-4%	-2%[46.1 µM]	-17%	-11%	-16%
N#Cc1cc2c(OCC(O)CN3CCN(C(c4ccccc4)c4ccccc4)CC3)cccc2[nH]1 (stereo unspecified)	28µM*	0%	/	-12%	?	/
CCC(C)c1ccccc1NC(=O)COC(=O)c1ccc2[nH]c3c(c2c1)CCCC3 (stereo unspecified)	?	?	-36%	?	?	-22%
CCc1ccc2c(c1)/C(=C/C(=O)c1cccs1)C(=O)N2	7%	?	10µM*	?	-28%	-14%
CCOCC(=O)Nc1cc(S(=O)(=O)N2CCOCC2)ccc1N1CCCCC1	-14%	2.8µM*	-17%	?	?	/
Cc1ccc2[nH]c(=O)c(CN(C(=O)c3cccc([N+](=O)[O-])c3)C(C)C)cc2c1	-16%	/	-12%	-10%	-14%	/
